Reference: PubChem BioAssay (NCI)
Where “and” joins values, the source holds several entries; their conditions need not be identical. Equal entries are not always repeated. About 83,000 compounds went through this panel and 20% of them were active in at least one assay; those are over-represented in the sample as a whole.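 In brief: 96-well plates, 48 h treatment, single concentration, percent growth endpoint.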 Calls of active or inactive are those of the source.

test system: HCT-116 colon; assay: NCI-60 one-dose screen, 48 h (100 = growth as untreated, 0 = no growth, -100 = all killed); details: 10 µM
Experimental: Growth inhibition of the HCT-116 human tumor cell line is measured as a screen for anti-cancer activity. Cells are grown in 96 well plates and exposed to the test compound for 48 hours. Compounds are tested at a single concentration, which is 10^-5 M for most compounds. The reported endpoint is percent growth (GI% or GIPRCNT), where numbers from 0 - 100% represent growth inhibition, and numbers from -100% - 0 represent cell death. For example, a value of 40 represents 60% growth inhibition. A value of 0 means no net growth occurred over the course of the experiment. A value of -40 indicates 40% of cells at the beginning of the experiment died by the end of the experiment. A value of -100 means all cells are dead at the end of the experiment.
NCI-60 Human Tumor Cell Lines Screen was performed using the standard one-dose NCI protocol, which is described in more detail at https://dtp.cancer.gov/discovery_development/nci-60/default.htm.
Compounds with GIPRCNT values below 10 were considered active. Activity score was based on GIPRCNT using the following formula: […]
Score is 0 for GIPRCNT values of 100 or above, 50 for GIPRCNT values of 0, and 100 for GIPRCNT values of -100.

Row | SMILES | growth
1 | COc1cccc2c1cc([N+](=O)[O-])c1c(C(=O)O)cc3c(c12)OCO3 | 101% (inactive)
2 | C/C=C/CC(C)C(O)[C@H](NC(=O)[C@@H]1CCCN1C(=O)C(C)(C)NC(=O)CCCCCCCCC)C(=O)N[C@@](C)(CC)C(=O)N[C@@H](CCC(N)=O)C(=O)N[C@H](CCC(N)=O)C(=O)NC(C)(C)C(=O)NC(C)(C)C(=O)N[C@@H](CCC(N)=O)C(=O)N[C@H](CC(C)C)C(=O)N[C@H](CO)CC(C)C (stereo not given in full) | 33.5% (inactive) and 78.4% (inactive)
3 | CC1=C[C@H]2O[C@@H]3C[C@H]4OC(=O)/C=C\C=C\[C@H]([C@@H](C)O)OCC/C(C)=C/C(=O)OC[C@@]2(CC1)[C@]4(C)[C@]31CO1 | -28.7% (active)
4 | CN(CCF)/N=N/c1nc[nH]c1C(N)=O | 24% (inactive)
5 | CC1=C[C@H]2O[C@@H]3C[C@@H](O)[C@](C)([C@@]2(C)CC1)[C@@]31CO1 | 7.52% (active)
6 | C/C=C/CC(C)C(O)[C@H](NC(=O)[C@@H]1CCCN1C(=O)C(C)(C)NC(=O)CCCCCCC)C(=O)N[C@@](C)(CC)C(=O)N[C@@H](CCC(N)=O)C(=O)N[C@H](CCC(N)=O)C(=O)NC(C)(C)C(=O)NC(C)(C)C(=O)N[C@@H](CCC(N)=O)C(=O)N[C@H](CC(C)C)C(=O)N[C@H](CO)CC(C)C (stereo not given in full) | 108% (inactive) and 25.3% (inactive)
7 | O=C(CCCc1ccc(N(CCCl)CCCl)cc1)OCc1ccccc1 | 92.7% (inactive)
8 | COc1cc(C)c(-c2ccc(OC)c(=O)cc2C)c(OC)c1OC | 11.9% (inactive) and 102% (inactive)
9 | CC(C)(O)/C=C/C(=O)[C@](C)(O)[C@H]1[C@H](O)C[C@@]2(C)[C@H]3CC=C4[C@@H](C[C@H](O)C(=O)C4(C)C)[C@]3(C)C(=O)C[C@]12C | 13.9% (inactive)
10 | CC(=O)O[C@@H]1[C@@H]2O[C@H]2[C@@](C)(O)C(=O)[C@@H](C)C/C=C/[C@H]2[C@@H]3O[C@]3(C)[C@@H](C)C3[C@H](Cc4ccccc4)NC(=O)[C@@]312 (stereo not given in full) | 54.9% (inactive)
11 | C/C=C\C(=O)O[C@@H]1CC2O[C@@H]3C=C(C)C(=O)C[C@]3(C)[C@]1(C)[C@]21CO1 | -29.4% (active)
12 | C[C@@H]1C[C@H]2C(=O)O[C@@H](C)C(NC(=O)[C@H](Cc3cc(F)cc(F)c3)NC(=O)Nc3ccc(OS(=O)(=O)F)cc3)C(=O)N3CCC[C@H]3C(=O)N3CCO[C@H](C)[C@H]3C(=O)N[C@@H](CO)C(=O)N2C1 (stereo not given in full) | 9.86% (active)
13 | CC1=C2C(=C[C@@](C)(COC(=O)c3ccc(S(=O)(=O)F)cc3)[C@@H]2O)C(=O)[C@](C)(O)C12CC2 | -4.41% (active)
14 | CCC(C)[C@H]1C(=O)O[C@H](C(C)C)C(=O)N(C)[C@@H](C(C)C)C(=O)O[C@H](C(C)C)C(=O)N(C)[C@@H](C(C)C)C(=O)O[C@H](C(C)C)C(=O)N1C (stereo not given in full) | 12.2% (inactive)
15 | CC1=C2C(=O)[C@](C)(CO)C=C2C(=O)[C@](C)(O)C12CC2 | 5.03% (active)
16 | CC(C)=CCc1c2c(c(O)c3c1O[C@]14C(=C[C@@H]5C[C@H]1C(C)(C)O[C@@]4(C/C=C(/C)C(=O)O)C5=O)C3=O)C=CC(C)(C)O2 | -71.5% (active)
17 | CCCCCCCCCC(=O)N[C@@](C)(CC)C(=O)N1CCC[C@H]1C(=O)N[C@@H](CC(C)C)C(=O)N[C@@](C)(CC)C(=O)N[C@@H](CCC(N)=O)C(=O)N[C@H](CCC(N)=O)C(=O)NC(C)(C)C(=O)NC(C)(C)C(=O)N[C@@H](CCC(N)=O)C(=O)N[C@H](CC(C)C)C(=O)N[C@H](CO)CC(C)C | -66.1% (active) and -29% (active)
18 | COC(=O)[C@H]1[C@@H](O)[C@@]2(O)c3c(OC)cc(OC)cc3O[C@@]2(c2ccc(OC)cc2)[C@@H]1c1ccccc1 | -6.31% (active)
19 | C=C1[C@@H](C)C2[C@H](Cc3ccccc3)NC(=O)[C@]23[C@H](OC(C)=O)/C=C/[C@@](C)(O)C(=O)[C@@H](C)C/C=C/[C@H]3[C@@H]1O (stereo not given in full) | 44.4% (inactive)
20 | Cc1ccc(CNc2nc3ccc(OC/C(=C/F)CN)cc3o2)cn1 | 100% (inactive)

Row | SMILES | growth
21 | COC1[C@@H]2C[C@H]3C(C)(C)O[C@@](C/C=C(/C)C(=O)O)(C2=O)[C@]32Oc3c(CC=C(C)C)c4c(c(O)c3C(=O)[C@H]12)C=CC(C)(C)O4 (stereo not given in full) | -61.4% (active)
22 | N#Cc1c(-n2c(Br)c(Br)c3cc(Br)ccc32)[nH]c2c(Br)cc(Br)cc12 | -66.1% (active)
23 | COc1cc2c(O[C@@H]3OC[C@H](O)[C@H](O)[C@H]3O)c3c(c(-c4ccc5c(c4)OCO5)c2cc1OC)C(=O)OC3 | 29.1% (inactive)
24 | CC1=C(CN(O)C(N)=O)C2=C(C)C3(CC3)[C@@](C)(O)C(=O)C2=C1 | 4.72% (active)
25 | N#Cc1nc(-c2ccccc2)oc1N1CCC(S(=O)(=O)F)CC1 | 101% (inactive)
26 | CC1=C2C(=C[C@@](C)(COC(=O)c3ccc(S(=O)(=O)F)cc3)[C@@H]2OC(=O)c2ccc(S(=O)(=O)F)cc2)C(=O)[C@](C)(O)C12CC2 | 0.583% (active)
27 | CC1=C[C@H]2O[C@@H]3C[C@H]4OC(=O)/C=C\C=C\[C@H]([C@@H](C)O)OCC[C@@H](C)[C@H](O)C(=O)OC[C@@]2(CC1)[C@]4(C)[C@]31CO1 | -27.7% (active)
28 | CC1=C2C(=C[C@@](C)(C=O)[C@@H]2O)C(=O)[C@](C)(O)C12CC2 | 6.13% (active)
29 | CC1=C(CN(O)C(N)=O)C2=C(C)C3(CC3)[C@](C)(O)C(=O)C2=C1 | 7.48% (active)
30 | CC(=O)O[C@@H]1C[C@H]2O[C@@H]3C=C(C)CC[C@]3(C)[C@]1(C)[C@]21CO1 | 0.731% (active)
31 | CC1=C(CCC=NNC(N)=O)C2=C(C)C3(CC3)[C@@](C)(O)C(=O)C2=C1 | 1.32% (active)
32 | C/C=C/CC(C)C(O)[C@H](NC(=O)[C@@H]1CCCN1C(=O)C(C)(C)NC(=O)CCCCCCCCC)C(=O)N[C@@](C)(CC)C(=O)N[C@@H](CCC(N)=O)C(=O)N[C@H](CCC(N)=O)C(=O)NC(C)(C)C(=O)N[C@@](C)(CC)C(=O)N[C@@H](CCC(N)=O)C(=O)N[C@H](CC(C)C)C(=O)N[C@H](CO)CC(C)C (stereo not given in full) | 102% (inactive) and 0.686% (active)
33 | CN1C(=O)[C@]23SSC1(C)C(=O)N2[C@H]1Nc2ccccc2C1([C@@]12c4ccccc4N[C@@H]1N1C(=O)C4(C)SS[C@]1(C(=O)N4C)[C@H]2O)[C@@H]3O (stereo not given in full) | -99.5% (active)
34 | C[C@@H]1CCC/C=C/[C@H]2C[C@@H](O)C[C@@H]2[C@@H](O)/C=C/C(=O)O1 | -1.47% (active)
35 | C/C=C/CC(C)C(O)[C@H](NC(=O)[C@@H]1CCCN1C(=O)C(C)(C)NC(=O)CCCCCCCCC)C(=O)NC(C)(C)C(=O)N[C@@H](CCC(N)=O)C(=O)N[C@H](CCC(N)=O)C(=O)NC(C)(C)C(=O)NC(C)(C)C(=O)N[C@@H](CCC(N)=O)C(=O)N[C@H](CC(C)C)C(=O)N[C@H](CO)CC(C)C (stereo not given in full) | 13.1% (inactive) and 6.15% (active)
36 | NC1CCc2cc(O)c(O)cc2C1 (stereo not given) | 58.1% (inactive)
37 | COc1cc2c(cc1OC)[C@@H]1N(CC2)C(=O)c2ccccc2[C@@]1(C)C(=O)O | 111% (inactive)
38 | COc1cc(OC)c(S(=O)(=O)N(CCCl)CCCl)cc1C(=O)/C=C/c1ccc(Cl)cc1 | 49.2% (inactive)
39 | CC1=C2C(=C[C@@](C)(COS(C)(=O)=O)[C@@H]2O)C(=O)[C@](C)(O)C12CC2 | 4.67% (active)
40 | COc1cc2c(O[C@@H]3OC[C@H](OC(C)=O)[C@H](OC(C)=O)[C@H]3O)c3c(c(-c4ccc5c(c4)OCO5)c2cc1OC)C(=O)OC3 | 9.2% (active)
